Screening data as filed in PubChem BioAssay.
Sampled rows, rich in hits. Any-hit rate of the full collection: about 2%.
697 NFkB inh = inhibitors of the PMA/ionomycin-induced NF-kB reporter in 697 B cells; 330,000 tested, 0.33% active; AID 435022; inhibition, % at 4 µM; 697 B-cell NF-kB luciferase reporter, 16 h; in the data active = inhibition above about 35%
Shn3 3UTR inh = inhibitors of Schnurri-3 3'UTR reporter in osteoblasts; 360,000 tested, 0.52% active; AID 588674; inhibition, % at 12.5 µM; Clone20 osteoblast Shn3 3'UTR firefly luciferase, 24 h;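 active = mean inhibition of at least 75% with every replicate also reaching 75%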;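 note: 0% = median of neutral control wells and 100% = pilot-screen positive control compound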
Jurkat NFkB inh = lowers PMA/ionomycin-induced NF-kB signal in Jurkat cells; PMA/ionomycin-induced NF-kB luciferase reporter, luminescence; inhibition, % at 4 µM; 330,000 tested, 0.53% active; AID 435003; in the data active = inhibition above about 50%
Calb FLC = C. albicans growth modulation with fluconazole | 300,000 tested, 0.57% active | growth inhibition, % (test concentration not listed) | C. albicans CaCi-2 (fluconazole-resistant clinical isolate) + fluconazole, Alamar Blue growth, 48 h;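 active = growth inhibition above about 58% in most replicates, limit read from the data, passing the limit was not always enough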;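 note: all wells also contain fluconazole at 8 µg/ml as a sub-toxic cotreatment; 0% = median of DMSO wells and 100% = median of geldanamycin control wells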
Beta apoptosis = blocks beta cell apoptosis; INS-1E cytokine-induced death, ATP luminescence, 48 h; percent of positive-control rescue, neutral wells zero; protection from apoptosis, % (concentration not given with the values); 300,000 tested, 0.8% active; AID 435005;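 active = Every replicate reaches about 75%, or at least half do and their mean reaches it too, limit read from the data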;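 note: 0% = cytokine-treated negative control wells and 100% = positive control rescue; higher means more ATP so stronger rescue from cytokine killing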
Jurkat NFkB conf = inhibitors of the PMA/ionomycin-induced NF-kB reporter in Jurkat cells, retest. shares compounds with Jurkat NFkB inh. Jurkat NF-kB luciferase, 16 h. inhibition, % at 4 µM. 2,700 tested, 27% active;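 active = inhibition reaching about 45% at 4 µM in either replicate, limit read from the data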;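 note: plate controls were PMA/ionomycin stimulated DMSO wells for no effect and unstimulated DMSO wells for full effect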
Active calls of the source: *; u = inconclusive; x = not tested or not shown.

SMILES | 697 NFkB inh | Shn3 3UTR inh | Jurkat NFkB inh | Calb FLC | Beta apoptosis | Jurkat NFkB conf
O=C(COC(=O)C1CC1)Nc1ccc(N=Nc2ccccc2)cc1 | -52 | -96 | -159 | -15 | -1 | -58
COc1ccc(OC)c(C2CC(=O)c3c([nH]c(C(=O)OC(C)C)c3C)C2)c1 (stereo unspecified) | -19 | 25 | 60* | -3 | 31 | 58*
CSCCC(NC(=O)COc1ccccc1)C(=O)OCc1ccc([N+](=O)[O-])cc1 (stereo unspecified) | 2 | -10 | 0 | 3 | -4 | x
CCOC(=O)C1CCCN(C(=O)c2cc3c(-c4cccc(OC)c4)nn(C)c3s2)C1 (stereo unspecified) | -15 | 13 | 55* | x | x | 11
CCN1CCc2c(sc(NC(=O)c3ccc(S(=O)(=O)N(C)CC4CCCO4)cc3)c2C(N)=O)C1 (stereo unspecified) | -39 | 10 | -34 | -4 | 0 | x
CC(=Cc1ccccc1)C(=O)c1ccccc1 | x | 10 | x | x | x | x
COc1cccc(-c2cc(C(=O)Nc3cc(C)n(Cc4ccc(Cl)cc4)n3)no2)c1 | 28 | 18 | 61* | -3 | 3 | 42
Clc1ccc2nc3c4ccccc4cnn3c2c1 | -174 | -69 | -160 | 9 | 0 | -121
Cc1cc(O)c(/C=N/Nc2ccc(F)cc2)c(=O)o1 | 12 | 8 | 0 | 122* | -2 | x
COc1ccc(C(=O)NC2CCCc3ccccc32)cc1[N+](=O)[O-] (stereo unspecified) | -27 | -5 | 54* | 40 | x | 23
COc1ccc(C(=O)CN2Cc3ccccc3C2=N)cc1 | -202 | -39 | -157 | -3 | -3 | -76
CCOc1ccc2c(c1)C(C)=CC(C)(C)N2S(=O)(=O)c1ccc(NC(C)=O)cc1 | -156 | -22 | 56* | u | 45 | 58*
CN(C)c1ccc(-c2nnc(-c3cccs3)o2)cc1 | -238 | -11 | -161 | -13 | -3 | -115
CC1=CC(=C(C#N)c2nc3ccccc3s2)C=C(C)N1c1ccc(F)cc1 | -33 | -24 | -39 | 1 | 6 | x
O=C(CCc1c[nH]c2ccccc12)OCc1cccc(C(F)(F)F)c1 | -19 | -3 | 51* | -4 | 0 | 17
COc1ccccc1N1CCN(C(=O)C2c3ccccc3Oc3ccccc32)CC1 | -29 | 12 | 55* | -6 | 35 | 45
O=C(COC(=O)c1ccccc1NC(=O)c1ccccc1)c1cccc([N+](=O)[O-])c1 | 24 | 1 | -9 | 10 | -7 | x
Cc1cc2ccccc2cc1C(=O)c1ccccc1 | x | -41 | x | x | x | x
Cc1ccc(C(=O)N[C@H](C(=O)Nc2cccc(S(=O)(=O)N3CCOCC3)c2)C(C)C)cc1 | x | 7 | x | x | x | x
CCC(=O)c1cn(CC(=O)Nc2cccc(C)c2C)c2ccccc12 | 15 | 84 | 8 | 0 | 6 | x
Cc1ccccc1Cn1cnc2c(cnn2C(C)(C)C)c1=O | 2 | -9 | 7 | 8 | 1 | x
O=C(N/N=C/c1sc(N2CCOCC2)nc1-c1ccccc1)c1ccccc1Cl | 27 | -4 | 35 | u | -7 | x
COc1cccc(-c2nnc(NC(=O)c3ccc(S(=O)(=O)N4CCOCC4)cc3)o2)c1 | -6 | 15 | 9 | -6 | 43 | x
COC(=O)Nc1nc2ccc(-c3n[nH]c(=O)c4ccccc34)cc2[nH]1 | -82 | 1 | 71* | -2 | -4 | 9
Cc1cc(NC(=O)c2ccc3c(c2)OCCO3)ccc1NC(=O)c1cc2ccccc2o1 | -5 | 13 | -16 | -4 | 7 | x
[O-][n+]1onc2c1CCc1c-2nn(-c2ccccc2Cl)[n+]1[O-] | -12 | 14 | 59* | -10 | 96* | 12
CCOC(=O)C1CCN(C(=O)c2sc3ncnc(N4CCC(C)CC4)c3c2C)CC1 | 2 | 31 | 2 | 17 | x | x
O=C(COc1ccccc1-c1ccccc1)N/N=C/c1cccc2ccccc12 | 22 | 12 | 56* | 6 | -9 | 51*
Cc1ccc2c(Cl)c(C(=O)NCC3CCCO3)sc2c1 (stereo unspecified) | -125 | -79 | -159 | 5 | 2 | -46
